A selection: hits, their analogues and other compounds. The true share with any hit is near 8%.
KB-3-1 cytotox – kills parental KB-3-1 adenocarcinoma cells. Potency, µM (top dose mostly 46.1 µM), hits mostly cytotoxic. AID 1347075. actives 1.4% (n = 400,000). KB-3-1 viability, CellTiter-Glo ATP luminescence, 72 h; also: % is scaled to controls: 0 for no effect and ±100 for the full control effect; nearly all actives have a fitted effect of over 60% in size
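Using CellTiter-Glo luminescence, growth of non-resistant KB-3-1 adenocarcinoma cells is assessed 72 h after pin-tool compound addition at 37 °C. Normalized responses across the concentration series yield fitted curves.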
HT1080NT lethal – kills 2HG-producing HT-1080-NT fibrosarcoma cells; HT-1080-NT fibrosarcoma viability, CellTiter-Glo ATP luminescence, 48 h; actives 1.6% (n = 360,000); Potency, µM (top dose mostly 46.1 µM), for the others: at the highest dose activity, negative = less viability, most hits filed as cytotoxic;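 also: NT is the 2HG producing partner of a matched IDH1 knockdown line; 0% = DMSO-treated cells and -100% = media-only wells without cells; nearly all actives have a fitted effect of over 55% in size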
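HT-1080-NT; 750 cells/well; 5% FBS RPMI; 48 h compound, 37 degrees C; CellTiter-Glo luminescence; curve fitting and curve-class assignment.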
KB-V1 cytotox – KB-V1 MDR subline cytotoxicity; KB-V1 MDR cells viability, CellTiter-Glo, 72 h; Potency, µM (doses to about 46.1 µM), usual class: cytotoxic; actives 3.4% (n = 400,000); AID 1347076; also: % is scaled to controls: 0 for no effect and ±100 for the full control effect; nearly all actives have a fitted effect of over 60% in size
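Compound-treated KB-V1 multidrug-resistant cells, 72 h, 37 degrees C; viability by CellTiter-Glo. Fitted qHTS curves give the values.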
HT1080 IDH1KD tx – kills HT-1080 cells with IDH1 knockdown | HT-1080 IDH1 knockdown viability, ATP luminescence, 48 h | Potency, µM (doses to about 46.1 µM), for the others: at the top dose activity, negative = toxicity, most hits filed as cytotoxic | actives 2% (n = 360,000) | AID 686971;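 also: 0% = DMSO wells and -100% = cell-free medium wells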
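After a 2 h attachment period, IDH1KD HT-1080 cells took pin-transferred compound for 48 h at 37 °C; ATP-based luminescence after 10 min room-temperature reagent incubation reported viability.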
SW480 rereplic – inducers of DNA re-replication in SW480 colon cancer cells | SW480 DNA re-replication, Hoechst DNA content imaging, 48 h | Potency, µM (doses to about 46.1 µM), without a hit: at the top dose re-replication activation, actives largely listed as activators | actives 1.8% (n = 340,000) | AID 624297; also: % of control where 0% means no effect; nearly all actives have a fitted effect of over 55% in size
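Quantitative HTS format with DMSO vehicle controls; 48 hr drug incubation at 37 C, then 40 min Hoechst staining and scanning imager measurement at 405 nm excitation.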
MCF10A rereplic – inducers of DNA re-replication in MCF 10A breast cells; MCF 10A DNA re-replication, Hoechst nuclear intensity, 48 h; Potency, µM (highest dose often 46.1 µM), for the others: at the highest dose activity, positive = re-replication, actives largely listed as activators; actives 2.9% (n = 350,000); also: % of control where 0% means no effect; nearly all actives have a fitted effect of over 50% in size
Numbers without * were called inactive; i = inactive; ? = inconclusive; . = not tested or not shown; [ ] = another dose, or the depositor's remark. Calls follow the shape of the dose curve; as a rule, active = well fitted curve in the direction sought with a large enough effect; inconclusive = small, poorly fitted or top-dose-only effect, or another doubt; inactive = no such curve, though single readings can be large; an effect the other way counts as inactive or inconclusive. Potency is read from the fitted curve at half-maximal effect.

SMILES | KB-3-1 cytotox | HT1080NT lethal | KB-V1 cytotox | HT1080 IDH1KD tx | SW480 rereplic | MCF10A rereplic
Cc1oc2ncn(CC(C)C)c(=O)c2c1C(=O)NCCCN1CCCCC1C (stereo not given) | i | . | i | . | . | .
CC(C)CCNC(=O)c1ccc(Cn2c(SCC(=O)NC(C)C)nc3ccccc3c2=O)cc1 | i | . | i | . | . | .
COc1ccc(NC(=O)c2ccc(Br)c(S(=O)(=O)N3CCOCC3)c2)cc1 | ? | -18.7% | 20.6µM* | -13.0% | 7.9% | -2.2%
O=C(O)c1ccccc1/C=N/Nc1ccc(S(=O)(=O)N2CCCC2)cc1[N+](=O)[O-] | ? | 13µM* | ? | ? | -7.6% | 9.9%
CN(C)c1ccc(C=O)c(O)c1 | i | . | i | . | . | .
Cn1nnnc1Sc1ncnc2scc(-c3ccc(Br)cc3)c12 | 11.6µM* | . | ? | . | ? | ?
CCOC(=O)c1ccc(Oc2nc(NC(C)(C)C)nc(N(C)C)n2)cc1 | i | ? | i | ? | ? | 16.4µM*
Cc1cc(Cl)ccc1NC(=O)c1cc2ccccn2n1 | i | . | i | . | . | .
Cn1c(SCC(=O)N2c3ccccc3Sc3ccccc32)nc2ccccc21 | i | -5.3% | ? | -3.0% | ? | ?
CN1CCN(c2ccc([N+](=O)[O-])cc2C(=O)c2ccccc2)CC1 | ? | -2.6% | ? | -13.3% | ? | 1.6%
CCN(CC)CCCN(C(=O)c1ccc(F)cc1)c1nc(-c2ccc(OC)cc2)cs1 | i | ? | i | 23.1µM* | 3.9% | 6.5%
O=C1CCc2cc(S(=O)(=O)Nc3ccc4c(c3)CCC4)ccc2N1 | i | . | i | . | . | .
CCCc1ccc(OCC(O)CN2CCCC2)cc1 (stereo not given) | i | -17.7% | i | -19.0% | -1.8% | 14.6µM*
COC1CCN(Cc2cn(Cc3ccccc3)nc2-c2cc3ccccc3o2)CC1 | ? | ? | ? | 25.9µM* | ? | 2.0%
COc1cccc(C(=O)n2nc(-c3ccco3)nc2NCc2cccs2)c1 | i | . | i | . | . | .
CC(=O)Cc1nsc(NC(=O)c2ccc(Br)o2)n1 | i | -3.2% | i | -0.4%[9.24 µM] | -5.0% | ?
COc1ccc(-c2nnc(C3CCN(S(=O)(=O)c4cccc(Cl)c4)CC3)o2)cc1 | ? | . | i | . | . | .
CCOC(=O)c1[nH]c(C)c(C(=O)Nc2ccc(F)cc2)c1C | i | -16.4% | i | -8.7% | 4.5% | 0.8%
COc1ccc(N2CCN(S(=O)(=O)c3ccc4c(c3)CCCN4C(C)=O)CC2)cc1 | i | . | i | . | . | .
CCCCC(CC)C(=O)Oc1ccc(O)c(C(C)(C)C)c1 (stereo not given) | i | 16.4µM* | i | 23.1µM* | 8.5% | 4.11µM*
O=C(NC1CCCCC1)C(c1ccncc1)n1c(=O)c(-c2cc3ccccc3[nH]2)nc2ccccc21 (stereo not given) | 20.6µM* | ? | 16.4µM* | ? | . | .
Cc1ccc(NC(=O)CSc2nc(C)c(C)c(C)n2)cc1S(=O)(=O)N1CCOCC1 | i | -8.8% | ? | -1.1% | 3.3% | 0.1%
Cc1ccc(-c2c[n+](CC(=O)Nc3nc(-c4ccccc4)cs3)c3n2CCC3)cc1 | i | ? | i | 23.1µM* | -1.3% | 28.7%
COC(=O)c1cccc(Nc2c3c(nc4ccccc24)CCC3)c1 | 20.6µM* | 20.6µM* | 18.4µM* | 16.4µM* | ? | ?
CC(=C/c1ccccc1)/C=N/n1cnnc1 | i | -1.2% | i | 0.8% | -17.2% | -2.0%

Screening data deposited in PubChem BioAssay by National Center for Advancing Translational Sciences (NCATS).
